This is an account of results in PubChem BioAssay.

Molecules are shown by their SMILES. The source made the active and inactive calls. Unless noted, the rule behind the calls is not given here.

Assay [1] in a line: HepG2 liver cancer cell viability effects, profiling panel, resazurin fluorescence, 24 h, PK04 Diversity Set (AID 1172). The note with it: higher = more signal. (In general: The colour change of resazurin is a common sign of viable cells or microbes.)
Assay [2] can be described thus: basal S. cerevisiae growth modulation, no modifier, primary screen, OD600, strain BY4716, 24 h, basal condition (AID 1173). The note with it: OD600, 24 h, higher = more signal, called active from +8 up or from −8 down.
The nature of assay [3]: MM1S myeloma cell viability, profiling panel, resazurin fluorescence, basal, 24 h, PK04 Diversity Set (AID 1174).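 Note: MM1S multiple myeloma cell line.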 The note with it: higher = more signal, called active from +8 up or from −8 down.
Assay [4] deals with Dihydroorotate dehydrogenase (quinone), mitochondrial (Plasmodium falciparum (isolate 3D7)) (UniProt Q08210). The assay is described as follows: PfDHODH enzyme inhibitors, primary screen, biochemical, C-terminal His tag, absorbance 600 nm (AID 1175).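 Note: recombinant parasite enzyme with a five histidine tag at its C terminus.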 As to conditions: DCIP absorbance 600 nm, higher = more signal, called active from +8 up or from −8 down.
The nature of assay [5]: P. aeruginosa biofilm formation inhibitors, primary screen, strain PAO1, LB-PBS medium, absorbance 600 nm (AID 1176). As to conditions: P. aeruginosa PAO1 growth/biofilm, A600, 12 h; higher = more signal.
Assay [6] is described as follows: S. cerevisiae RM11-1a growth modifiers, primary screen, strain RM11-1a, OD600, basal, 24 h (AID 1177).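 Note: cultures grown under basal conditions with no added stressor.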 As to conditions: OD600, 24 h, higher = more signal, called active from +8 up or from −8 down.
Assay [7] in a line: E. coli acrAB mutant growth effects, primary screen, E. coli filamentation inducers, strain DRC39, OD650, 24 h (AID 1178).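 Note: growth measured as culture turbidity by optical density at 650 nm.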 The note with it: higher = more signal, called active from +8 up or from −8 down.
A short description of assay [8]: E. coli acrAB mutant growth effects, primary screen, E. coli filamentation inducers, strain DRC39, OD650, 48 h (AID 1179).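 Note: screen aims at cell division blockers that make cells filament.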 As to conditions: E. coli DRC39 delta-acrAB growth, higher = more signal, called active from +8 up or from −8 down.
A short description of assay [9]: RPMI8226 myeloma cell viability, profiling panel, resazurin fluorescence, basal, 24 h, PK04 Diversity Set (AID 1180).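 Note: RPMI8826 multiple myeloma cell line at 5000 cells per well.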 As to conditions: higher = more signal.
Assay [10] addresses E3 ubiquitin-protein ligase XIAP (Homo sapiens) (UniProt P98170). The assay can be described thus: XIAP binders, primary screen, biophysical, small-molecule microarray, fluorescence 635 nm (AID 1181).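 Note: score merges 667 nm emission and signal to noise over triplicate slides.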 As to conditions: small-molecule microarray binding, higher = more signal.
Assay [11] has as its system XIP peptide (Xip251-270) binding. The assay is described as follows: small-molecule binders of XIP peptide, primary screen, biochemical, small-molecule microarray, fluorescence 635/667 nm, 0.1 µg/mL protein (AID 1182). The note with it: fluorescent protein binding, 635 nm, higher = more signal, called active from +8 up or from −8 down.
The subject of another assay is XIP peptide (Xip251-270). The assay is described as follows: small-molecule binders of XIP peptide, primary screen, biochemical, small-molecule microarray, fluorescence 635/667 nm, 0.5 µg/mL protein (AID 1183). The note with it: small-molecule microarray binding, fluorescence 635 nm; higher = more signal.
The nature of assay [12]: Plasmodium falciparum growth inhibition, primary screen, strain 3D7, DAPI fluorescence, 100 nL (AID 1184).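 Note: parasites grown inside human red blood cells in medium with human serum.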 The note with it: P. falciparum 3D7 growth, 3 d, higher = more signal.
The target in assay [13] is Homeobox protein Hox-A13 (Mus musculus) (UniProt Q62424). The assay can be described thus: inhibitors of HoxA13-DNA binding, primary screen, biochemical, fluorescence polarization, labeled oligonucleotide (AID 1185). The note with it: 15 min, higher = more signal, called active from +8 up or from −8 down. (In fluorescence polarisation assays a small probe gives low polarisation when free and higher when bound to something large.)

The nature of assay [14]: inhibitors of hydroxyurea-induced Chk1 phosphorylation, primary screen, imaging, HeLa, phospho-Chk1 antibody, percent positive cells (AID 1186). The note with it: hydroxyurea-induced phospho-Chk1 immunofluorescence imaging, higher = more signal.
Assay [15] is described as follows: inhibitors of hydroxyurea-induced Chk1 phosphorylation, primary screen, imaging, HeLa, phospho-Chk1 nuclear intensity (AID 1187). The note with it: hydroxyurea-induced phospho-Chk1 immunofluorescence imaging, higher = more signal.

Chain of Dihydroorotate dehydrogenase (quinone), mitochondrial (Plasmodium falciparum (isolate 3D7)) (Q08210 whole entry, looked up): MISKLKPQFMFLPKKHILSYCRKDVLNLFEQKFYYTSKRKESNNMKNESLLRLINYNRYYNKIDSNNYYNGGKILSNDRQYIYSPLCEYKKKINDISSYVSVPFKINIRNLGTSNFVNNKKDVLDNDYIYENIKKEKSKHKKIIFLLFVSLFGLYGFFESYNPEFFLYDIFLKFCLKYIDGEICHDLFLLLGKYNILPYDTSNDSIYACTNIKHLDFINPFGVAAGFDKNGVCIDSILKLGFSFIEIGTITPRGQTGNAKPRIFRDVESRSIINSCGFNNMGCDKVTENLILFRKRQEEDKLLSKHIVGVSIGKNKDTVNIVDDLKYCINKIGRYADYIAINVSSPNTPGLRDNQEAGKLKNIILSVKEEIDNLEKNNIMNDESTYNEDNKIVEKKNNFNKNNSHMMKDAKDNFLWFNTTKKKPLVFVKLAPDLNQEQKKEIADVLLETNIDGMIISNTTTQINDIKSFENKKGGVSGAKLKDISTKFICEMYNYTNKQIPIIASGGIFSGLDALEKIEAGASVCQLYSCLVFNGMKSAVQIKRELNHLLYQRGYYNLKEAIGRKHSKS
Chain of E3 ubiquitin-protein ligase XIAP (Homo sapiens) (P98170 whole entry, looked up): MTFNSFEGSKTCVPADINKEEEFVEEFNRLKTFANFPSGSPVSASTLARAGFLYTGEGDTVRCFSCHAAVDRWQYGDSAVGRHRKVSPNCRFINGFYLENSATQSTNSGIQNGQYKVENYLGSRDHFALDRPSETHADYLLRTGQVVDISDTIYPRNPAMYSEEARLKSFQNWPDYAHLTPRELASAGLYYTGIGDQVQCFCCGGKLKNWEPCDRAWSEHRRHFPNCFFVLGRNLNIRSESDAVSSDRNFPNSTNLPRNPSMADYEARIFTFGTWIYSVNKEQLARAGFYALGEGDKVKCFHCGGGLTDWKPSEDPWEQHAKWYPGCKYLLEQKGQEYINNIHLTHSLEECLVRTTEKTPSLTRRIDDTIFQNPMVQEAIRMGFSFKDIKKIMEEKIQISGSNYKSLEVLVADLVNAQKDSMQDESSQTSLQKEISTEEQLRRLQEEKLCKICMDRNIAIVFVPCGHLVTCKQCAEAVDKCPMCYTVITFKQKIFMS
Chain of Homeobox protein Hox-A13 (Mus musculus) (Q62424 whole entry, looked up): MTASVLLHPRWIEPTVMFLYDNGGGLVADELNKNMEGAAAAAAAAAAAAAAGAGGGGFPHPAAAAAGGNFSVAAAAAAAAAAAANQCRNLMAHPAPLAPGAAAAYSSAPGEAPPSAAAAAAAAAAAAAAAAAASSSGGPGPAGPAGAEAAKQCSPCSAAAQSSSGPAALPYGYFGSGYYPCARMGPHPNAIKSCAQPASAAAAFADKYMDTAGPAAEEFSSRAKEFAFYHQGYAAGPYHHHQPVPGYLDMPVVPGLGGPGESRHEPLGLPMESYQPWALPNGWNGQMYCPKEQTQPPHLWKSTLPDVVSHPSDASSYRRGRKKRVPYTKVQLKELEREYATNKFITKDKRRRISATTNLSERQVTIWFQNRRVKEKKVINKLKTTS

Turning to `CC(C)C(CO)N1C(=O)[C@@H]2C3C(=O)OCCC/C=C\[C@H]3OC23C=CCN(Cc2ccccc2)C(=O)[C@@H]13` (some centres undefined), the z-score in assay [1] is 0.49; in assay [2] it was -0.612 (inactive); in assay [3], 0.607 (inactive); in assay [5] it was -1.03 (inactive); in [6], -0.0566 (inactive); in assay [7], 1.15 (inactive). For the same compound, the z-score in [8] was 0.755 (inactive); in assay [9], 1.14; in assay [12], 0.359; in assay [13], -5.12 (inactive); in [14], -0.932 (inactive); in [15] it was -0.842 (inactive). Besides, the composite z-score in [4] was -0.479 (inactive); in assay [10] it was -0.166; in [11] it was 1.22 (inactive); in the assay with XIP peptide (Xip251-270), -0.209.
For the compound `C=CCN1Cc2ccccc2[C@H]2OC(c3ccc(OCCCO)cc3)=N[C@@]2(CCS(=O)(=O)c2ccccc2)C1=O`, the z-score in [1] was -0.439; in assay [2], 1.11 (inactive); in [3], -0.321 (inactive); in [5], 1.2 (inactive); in [6], 0.86 (inactive); in assay [7], -0.135 (inactive). Moreover, the z-score is -0.342 (inactive) in assay [8]; -0.0829 in [9]; -2.18 in [12]; -3.88 (inactive) in [13]; -0.163 (inactive) in [14]; -0.237 (inactive) in assay [15]. Besides, the composite z-score in [4] is 0.2 (inactive); in assay [10], -0.0599; in [11], 1.61 (inactive); with XIP peptide (Xip251-270), 0.767.
Take `CCCC#C[Si](O[C@H](CC)c1cn(Cc2ccccc2)nn1)(C(C)C)C(C)C`: the z-score in assay [1] is -0.394; in [2] it was -14.2 (active); in [3], -1.05 (inactive); in assay [5] it was 0.0763 (inactive); in assay [6], -0.0787 (inactive); in assay [7] it was -0.393 (inactive). Besides, the z-score in assay [8] is -0.195 (inactive); in assay [9], -0.754; in assay [12] it was 0.0331; in assay [13], -0.88 (inactive); in assay [14], -0.074 (inactive); in assay [15], 0.0744 (inactive). Also, the composite z-score in [4] is -0.205 (inactive); in assay [10] it was -0.173; in [11] it was -0.249 (inactive); in the assay with XIP peptide (Xip251-270) it was 0.598.
On to `[N-]=[N+]=Nc1ccccc1[C@@H]1OC(c2ccc(OCCCO)cc2)=N[C@]1(Cc1ccccc1)C(=O)NCCN1CCOCC1`, for which the z-score was -0.158 in [1]; -2.57 (inactive) in assay [2]; -1.37 (inactive) in assay [3]; -0.441 (inactive) in assay [5]; -0.158 (inactive) in [6]; 0.826 (inactive) in [7]. The z-score in [8] is -0.382 (inactive); in assay [9], -1.73; in assay [12] it was -2.65; in [13], -3.81 (inactive); in assay [14], -0.437 (inactive); in assay [15], -0.456 (inactive). The composite z-score in assay [4] was 0.417 (inactive); in assay [10] it was -0.0663; in assay [11], 0.764 (inactive); in the assay on XIP peptide (Xip251-270), 0.441.
Take `C=CCN1C(=O)[C@@]2(O[C@@H](CCn3cc([C@H](O)c4ccccc4)nn3)[C@H]([Si](C)(C)c3ccc(OC)cc3)[C@H]2C)c2cc(N3C(=O)c4cccc5cccc3c45)ccc21`: the z-score in [1] was -1.36; in assay [2], 0.318 (inactive); in [3], -2.17 (inactive); in [5] it was 0.72 (inactive); in [6] it was 1.72 (inactive); in assay [7] it was 0.0833 (inactive). Further, the z-score is -0.0869 (inactive) in assay [8]; -2.42 in [9]; -0.816 in assay [12]; -3.29 (inactive) in assay [13]; -0.0586 (inactive) in [14]; 0.311 (inactive) in assay [15]. Besides, the composite z-score in [4] is -0.0217 (inactive); in [10] it was 0.212; in assay [11] it was 0.185 (inactive); in the assay on XIP peptide (Xip251-270) it was 0.21.
As for `CC(=O)OCC1C2CC[C@H]3C(OCc4ccc(F)cc4C(F)(F)F)OC[C@]4(C)[C@H]3C2=C(CN4C(=O)OC(C)(C)C)[C@H](C)C1COC(C)=O` (some centres undefined), the z-score was -1.11 in assay [1]; 1.69 (inactive) in assay [2]; -1.34 (inactive) in assay [3]; 1.14 (inactive) in [5]; 1.93 (inactive) in assay [6]; -1.47 (inactive) in assay [7]. The z-score is -0.748 (inactive) in [8]; -1.18 in assay [9]; -1.22 in [12]; -3.13 (inactive) in assay [13]; 0.657 (inactive) in assay [14]; 0.833 (inactive) in [15]. For the same compound, the composite z-score in assay [4] was 0.182 (inactive); in assay [10] it was 0.691; in [11], -0.07 (inactive); with XIP peptide (Xip251-270) it was 0.653.
In the case of `COC(=O)C1(Cc2ccccc2)C=C2C(=C(C)C(=O)C2C)CN1` (centres undefined), the z-score in [1] was -0.896; in assay [2], 1.1 (inactive); in assay [3] it was -0.86 (inactive); in assay [5], 0.452 (inactive); in assay [6], -0.527 (inactive); in [7], 0.858 (inactive). Moreover, the z-score in assay [8] is 1.2 (inactive); in assay [9] it was -0.625; in assay [12], 0.235; in [13], -5.82 (inactive); in [14], 0.0869 (inactive); in assay [15] it was 0.244 (inactive). The composite z-score is -1.98 (inactive) in assay [4], -0.168 in [10], -0.217 (inactive) in assay [11] and 0.943 in the assay with XIP peptide (Xip251-270).
As for `C#CCN1[C@@H](Cc2ccccc2)C(=O)O[C@H](Cc2ccccc2)[C@@H]1/C=C/C1CC1`, the z-score in [1] was 0.642; in assay [2], -0.236 (inactive); in assay [3] it was 1.56 (inactive); in [5], -0.565 (inactive); in assay [6], 0.0761 (inactive); in [7] it was 1.37 (inactive). Further, the z-score is 1.06 (inactive) in assay [8]; 1.62 in assay [9]; -1.18 in assay [12]; -0.571 (inactive) in [13]; -0.352 (inactive) in assay [14]; -0.267 (inactive) in [15]. Besides, the composite z-score in assay [4] is 0.0255 (inactive); in [10] it was -0.208; in [11], -0.157 (inactive); with XIP peptide (Xip251-270), 0.5.
As to `CCOC(=O)C1=CC[C@@H](c2ccccc2)N(S(=O)(=O)c2ccc(C)cc2)[C@H]1c1ccccc1I`, the z-score is 0.76 in [1]; 1.25 (inactive) in assay [2]; -0.0131 (inactive) in assay [3]; 1.05 (inactive) in assay [5]; -0.217 (inactive) in [6]; 0.254 (inactive) in assay [7]. The z-score in assay [8] was 0.202 (inactive); in [9] it was -1.16; in assay [12] it was -2.07; in assay [13] it was -1.19 (inactive); in [14] it was 0.0035 (inactive); in assay [15], -0.763 (inactive). The composite z-score is -0.158 (inactive) in assay [4], -0.123 in [10], -0.0622 (inactive) in assay [11] and 0.77 with XIP peptide (Xip251-270).
